Inconclusive results are not listed. Active and inactive are the calls of the source. The call rests on the fitted dose curve; in most records, active means well fitted curve in the direction sought with a large enough effect; inconclusive means small, poorly fitted or top-dose-only effect, or another doubt; inactive means no such curve, though single readings can be large; an effect the other way counts as inactive or inconclusive.
Key:
[1] = qHTS for Inhibitors of Plasmodium falciparum (DD2) proliferation (AID 504314);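 further: parasite DNA measured by SYBR Green fluorescence after red cell lysis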
How it was run: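 Fluorescence read-out (ex 485/em 535 nm) of SYBR Green-stained parasite DNA quantifies intraerythrocytic growth. Cultures at 0.3% parasitemia and 2.5% hematocrit were treated for 72 h; data normalized to DMSO and 0.29 uM artemisinin wells.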

[2] = qHTS for Inhibitors of Plasmodium falciparum (GB4) proliferation (AID 504315); further: nearly all actives have a fitted effect of over 50% in size
How it was run: (§1)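 Erythrocytes infected with P. falciparum line (0.3% parasitemia, 2.5% hematocrit final) incubated with compounds 72 h at 37 °C, 5% CO2; SYBR Green lysis buffer added, fluorescence read next day. Normalized to 0.29 uM artemisinin and DMSO.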

[3] = qHTS for Inhibitors of Plasmodium falciparum (7G8) proliferation (AID 504316); further: series mostly up to about 6.7 µM; nearly all actives have a fitted effect of over 65% in size
How it was run: as §1

[4] = qHTS for Inhibitors of Plasmodium falciparum (HB3) proliferation (AID 504318); further: nearly all actives have a fitted effect of over 60% in size
How it was run: as §1

[5] = qHTS for Inhibitors of Plasmodium falciparum (CP250) proliferation (AID 504320)
How it was run: as §1

Measured: Potency

COC(=O)[C@H]1[C@H](CCc2ccccc2)NC(=O)N(Cc2ccccc2)[C@@H]1C
inactive: all assays above

CCOC(=O)CN1C(=O)N[C@@H](CCc2ccccc2)[C@@H](C(=O)OC)[C@H]1C
inactive: all assays above

COC/C=C/C1=CC2=CC(=O)C(C)(OC(=O)c3cnc4ccccc4n3)C(=O)C2=CN1C1CCCC1 (stereo not given)
inactive: all assays above

COC(=O)CCC(=O)OC1(C)C(=O)C2=CN(CCCCO)C(c3ccc(OC)cc3)=CC2=C(Br)C1=O (stereo not given)
inactive: all assays above

CCCCC1=CC2=CC(=O)C(C)(OC(=O)CC)C(=O)C2=CN1CC(C)C (stereo not given)
inactive: all assays above

CCOC(=O)CN1C(=O)N[C@@H](c2cccc(C(F)(F)F)c2)[C@H](C(=O)OC)[C@H]1C
inactive: all assays above

COC(=O)CCC(=O)OC1(C)C(=O)C=C2C=C(C3CC3)N(C(CO)CO)C=C2C1=O (stereo not given)
inactive: all assays above

C=CCOC(=O)C(C(C)=O)[C@@H](NC(=O)OC)c1cccc(C(F)(F)F)c1 (stereo not given in full)
inactive: all assays above

COC(=O)CC=C[C@@H](C)[C@H](OC)c1cc(F)ccc1Br
inactive: all assays above

CCCNC(=O)N1C2=NC(C(=O)OC)=C(C(=O)OC)[C@@H]3Nc4ccccc4[C@]23C[C@H]1C(=O)OC
inactive: all assays above

C=CCOC(=O)N[C@H](C(C(=O)OC)=C(C)NCc1ccccc1)c1ccc(C)cc1
inactive: all assays above

C=CC1=C2C=C(C3CC3)N(Cc3ccco3)C=C2C(=O)C(C)(OC(=O)c2ccco2)C1=O (stereo not given)
inactive: all assays above

COC(=O)C[C@H]1c2ccccc2[C@H]2C(=C[C@@H](C)[C@H]3C(=O)N(O)C(=O)[C@H]32)N1C(=O)OC
inactive: all assays above

CC[C@@H](C)CN1C(=O)N[C@@H](c2ccccc2)C(C(C)=O)=C1C
inactive: all assays above

COC(=O)C1=C(C(=O)OC)[C@@H]2Nc3ccccc3[C@@]23C[C@@H](C(=O)OC)N(S(=O)(=O)c2cccs2)C3=N1
inactive: all assays above

COC/C=C/C1=CC2=CC(=O)C(C)(OC(=O)c3cnc4ccccc4n3)C(=O)C2=CN1CCOC (stereo not given)
inactive: all assays above

CCCCC1=CC2=C(c3ccco3)C(=O)C(C)(OC(=O)c3ccc(OC)cc3)C(=O)C2=CN1CCc1c[nH]c2ccccc12 (stereo not given)
inactive: all assays above

COC(=O)C1=C(C(=O)OC)[C@@H]2N(C)c3ccc(OC)cc3[C@@]23C[C@@H](C(=O)OC)N(C(C)=O)C3=N1
inactive: all assays above

CCOC(=O)CN1C(=O)N[C@@H](CCc2ccccc2)C(C(=O)OC)=C1C
inactive: all assays above

COC(=O)C1=C(C(=O)OC)[C@@H]2Nc3ccccc3[C@@]23C[C@@H](C(=O)OC)N(C(=O)c2ccc(Br)cc2)C3=N1
inactive: all assays above

CCOC(=O)CN1C(=O)N[C@@H](c2cccc(C(F)(F)F)c2)C(C(C)=O)=C1C
inactive: all assays above

CCCCC1=CC2=CC(=O)C(C)(OC(=O)CC)C(=O)C2=CN1C1CCCC1 (stereo not given)
inactive: all assays above

CCOC(=O)[C@@]1([C@@H](NC(=O)OC)c2cccc(F)c2)CCCC1=O
inactive: all assays above

COCCN1C(=O)N[C@@H](c2cccc(F)c2)C(C(=O)OC)=C1C
inactive: all assays above

CC#CCN1c2ccccc2[C@]23C[C@@H](C(=O)OC)N(C(=O)c4ccco4)C2=NC(C(=O)OC)=C(C(=O)OC)[C@H]13
inactive: all assays above

COc1cccc([C@@H]2Oc3ccc(Br)cc3C(=O)[C@@H]2OC(=O)Nc2cc(OC)c(OC)c(OC)c2)c1
inactive: all assays above

Reference: PubChem BioAssay (NCATS)
